# This is part of a sample that, as a whole, favours compounds with a hit. Of some 83,000 tested, about 20% had one in any assay.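 Growth was measured after 48 h exposure to one concentration of compound in 96-well plates. Values under 10 count as active.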 Calls of active or inactive are those of the source.
# Tested on: T-47D breast
# Assay: NCI-60 one-dose screen, 48 h (100 = growth as untreated, 0 = no growth, -100 = all killed)
# Conditions: 10 µM unless noted
row,SMILES,growth
1,Cn1c(=O)c2[nH]c(SC/C(=N/O)c3ccc(Br)cc3)nc2n(C)c1=O,23.1% (inactive)
2,Cc1c2ncccc2nc2[nH]c3ccc(OCCN(C)C)cc3c12,32.3% (inactive)
3,COc1ccc(-c2cc(C(=O)N3N=C(c4ccc(N)cc4)CC3c3ccc(Cl)cc3)c3ccccc3n2)cc1 (centres undefined),47.4% (inactive)
4,Cc1oc(-c2ccc(Cl)cc2)nc1C1=NN(C(=O)c2ccncc2)C(c2ccccc2)C1 (centres undefined),97% (inactive)
5,Nc1cc(C(=O)O)cc(-n2c(O)c(C=C3N=c4ccccc4=N3)sc2=S)c1,95.2% (inactive)
6,Nc1ncnc2c1N=C(c1ccc(F)cc1)CC(c1cccc(Nc3ccnc4cc(Cl)ccc34)c1)N2 (centres undefined),93.2% (inactive)
7,CCNC(=O)N1CCc2c(Br)c3c(c(OC)c2C1Cc1ccc(OC)cc1)OCO3 (centres undefined),20.6% (inactive)
8,Nc1nc2ccccc2c2c(=O)c3cc(Cl)ccc3sc12,45.3% (inactive)
9,Cc1ccc(S(=O)(=O)c2nc(-c3ccccc3)oc2SCC(N)=O)cc1,76.3% (inactive)
10,CCCN(CCSSCCNc1nc(N(C)O)nc(N(C)O)n1)c1nc(N(C)O)nc(N(C)O)n1,61.9% (inactive)
11,COc1cc(C=C2C(=O)NC(=S)NC2=O)cc(CN2CCCC2)c1O,110% (inactive)
12,Cc1cc(C)c2c(c1)N(C)c1ncnc(-n3c(C)nc4cc(C)ccc43)c1CC2C (centres undefined),48.9% (inactive)
13,COC1/C=C/OC2(C)Oc3c(C)c(O)c4c(O)c(c(/C=N/N(c5ccccc5)c5ccccc5)c(O)c4c3C2=O)NC(=O)C(C)=C/C=C/C(C)C(O)C(C)C(O)C(C)C(OC(C)=O)C1C (centres undefined),-3.9% (active)
14,CN(C)Cc1cc(C(C)(C)C)cc(Br)c1O,99.6% (inactive)
15,COC(=O)c1ccc2c(c1)c1c(C)c3cnccc3c(C)c1n2C,-21.6% (active)
16,CN(C)CCCn1c2c(c3cnccc3c1=O)C(=O)c1ccccc1-2,-5.32% (active)
17,O=C(NNc1nc2cc(F)ccc2n2c(CN3CCOCC3)ccc12)c1ccccc1,11.8% (inactive)
18,CCOC(=O)C/C(=N\Nc1cc(=O)[nH]c2ccc(OC)cc12)C(=O)OCC,101% (inactive)
19,COc1ccc(/C=C(/C(=O)N2CCNCC2)c2cc(OC)c(OC)c(OC)c2)cc1O,31.6% (inactive)
20,COC(=O)[C@]1(C)CCC[C@]2(C)[C@H]3C[C@@H]4[C@H]5[C@@H]6CC/C(=N\OCC/C(N)=N/O)[C@H]5[C@@]3(CC[C@H]21)CC4(C(C)C)O6,50% (inactive)

row,SMILES,growth
1,CC/C(=C(\c1ccc(Cl)cc1)c1ccc(OCCN2CCCCC2)cc1)c1ccc(O)cc1,4.66% (active)
2,CCN(CC)CCOc1ccc(/C(=C(\C)Cc2ccc(OC)cc2)c2ccc(OC(=O)NCc3ccccc3)cc2)cc1,40.6% (inactive)
3,O=[N+]([O-])c1c(O)c(Cl)cc(Cl)c1Cl,97.6% (inactive)
4,C=CC(=O)Nc1cccc(Oc2nccc(Nc3nnc(-c4ccc(Br)cc4)s3)n2)c1,82.1% (inactive)
5,O=S(=O)(Nc1ccc2ccccc2c1)c1ccc(-c2cnc(C3CC3)o2)cc1,29.8% (inactive)
6,CCCCCc1ccc(S(=O)(=O)Nc2ccc3nc(N)oc3c2)cc1,36.1% (inactive)
7,C=CCN=c1sc(-c2ccc3ccccc3c2)cn1NC(=O)c1cc2ccc1CCc1ccc(cc1)CC2,20.8% (inactive)
8,c1cc(OCCN2CCCCCC2)ccc1CNc1ccc2nc(CCC3CCCCC3)[nH]c2c1,31.6% (inactive)
9,CC1=C2CC/C(C)=C/CC[C@]3(C)O[C@H]3CC/C(C)=C/[C@H]2OC1,86% (inactive)
10,COc1ccc(C(O)c2cc3c(N)c(C(=O)Nc4cccc5ccccc45)sc3nc2C)cc1 (centres undefined),44.2% (inactive)
11,CCOc1ncc([N+](=O)[O-])c(OCC)n1,106% (inactive)
12,COc1ccc(C2[C@@H](Cl)C(=O)N2c2cc(OC)c(OC)c(OC)c2)cc1Cl (some centres undefined),43.3% (inactive)
13,CS(=O)(=O)c1ccc(-c2nc3ccccc3n2CC(=O)N/N=C/c2ccccc2)cc1,82.4% (inactive)
14,CN1CCN(c2ccc(NC3=CC(=O)c4ncncc4C3=O)cc2)CC1,-48.2% (active)
15,Cn1c(=O)[nH]c(=O)c2nc3c(nc21)-c1ccccc1C3=O,103% (inactive)
16,COc1ccc(-c2cc(C(=O)N3N=C(c4ccc(N)cc4)CC3c3ccc(Cl)cc3)c3cc(OC)ccc3n2)cc1 (centres undefined),66.7% (inactive)
17,O=c1cc(CP(=O)(O)O)c2cc(O)c(-c3ccccc3)cc2o1,101% (inactive)
18,O=C1c2cccnc2C(=O)c2c1c(C(=O)OCCc1ccccn1)c1ccccn21,-6.8% (active)
19,Cc1cc(C(=O)CCCC(=O)c2cc(C)c(O)c(C)c2)cc(C)c1O,84.6% (inactive)

# Reference: PubChem BioAssay (NCI)
